Consider 13 compounds from PubChem BioAssay.

Common to all, as to assay: BK channel mutant inhibitors and activators – cell-based, U2OS BacMam, thallium flux, beta subunits, selectivity assay, profiling panel (AID 1259406);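 note: initial slope of Thallos dye fluorescence rise after thallium is added; log ratio against the mean of 0.3% DMSO vehicle wells on the same plate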
The subject of experiment [1] is F380Y. To be noted: U2OS BacMam BK variants, at 30 µM.
Experiment [2] concerns F380Y/beta1. The following applies: U2OS BacMam BK variants, at 30 µM.
The subject of experiment [3] is F380Y/beta2Delta. To be noted: U2OS BacMam BK variants, at 30 µM.
The subject of experiment [4] is F380Y/beta4. To be noted: U2OS BacMam BK variants, at 30 µM.
The target in experiment [5] is Calcium-activated potassium channel subunit alpha-1 (Homo sapiens) + Leucine-rich repeat-containing protein 26 (Homo sapiens) (UniProt Q12791+Q2I0M4). To be noted: U2OS BacMam BK variants, F380Y/Slo1WT/gamma1, at 30 µM.
Sequence of Calcium-activated potassium channel subunit alpha-1 (Homo sapiens) + Leucine-rich repeat-containing protein 26 (Homo sapiens) (Q2I0M4 whole entry, looked up, one chain of several): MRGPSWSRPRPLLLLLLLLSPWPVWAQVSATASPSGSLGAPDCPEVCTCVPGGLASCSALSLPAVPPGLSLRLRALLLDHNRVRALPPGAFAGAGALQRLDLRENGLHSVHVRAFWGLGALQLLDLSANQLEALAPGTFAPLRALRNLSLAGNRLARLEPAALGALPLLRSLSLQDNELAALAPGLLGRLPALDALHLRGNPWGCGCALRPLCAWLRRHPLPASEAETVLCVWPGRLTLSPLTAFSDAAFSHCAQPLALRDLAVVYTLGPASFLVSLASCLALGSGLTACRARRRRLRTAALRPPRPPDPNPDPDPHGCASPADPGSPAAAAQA
The subject of experiment [6] is R275C. The following applies: U2OS BacMam BK variants, at 30 µM.
In experiment [7] the test system is R275C/beta1. To be noted: U2OS BacMam BK variants, at 30 µM.
Experiment [8] relates to R275C/beta2Delta. The following applies: U2OS BacMam BK variants, at 30 µM.
In experiment [9] the test system is R275C/beta4. The following applies: U2OS BacMam BK variants, at 30 µM.
For experiment [10], the system named is R275C/Slo1WT/beta2. To be noted: U2OS BacMam BK variants, at 30 µM.

A number with no mark means an inactive call. Activity calls are given as the source filed them.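 Rule for the calls: active = thallium flux through the channel raised or lowered by more than 3 SD from vehicle-only wells, actives on both sides; inactive = the rest.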

With `CCCCC#Cc1ccc(C(=O)NNC(=O)Nc2ccccc2)o1`, the log fold change Tl+ flux in experiment [1] was 0.0775; in [2] it was -0.0382; in [3], 0.0115; in experiment [4] it was 0.00448; in experiment [5], -0.0213; in experiment [6] it was 0.0317. The log fold change Tl+ flux was 0.0182 in experiment [7], -0.00673 in experiment [8], -0.0333 in experiment [9] and 0.023 in [10].
Regarding `CN(C1CCCCC1)S(=O)(=O)c1cccs1`, the log fold change Tl+ flux is -0.0928 in experiment [1]; -0.00759 in [2]; -0.0383 in experiment [3]; 0.000313 in experiment [4]; -0.00414 in experiment [5]; -0.0438 in [6]. In addition, the log fold change Tl+ flux was -0.00595 in experiment [7], -0.0535 in experiment [8], -0.025 in experiment [9] and 0.0321 in experiment [10].
As for `COC(=O)Cc1cccc2c(=O)c3ccccc3oc12`, the log fold change Tl+ flux in experiment [1] is 0.00439; in experiment [2], -0.00882; in [3], 0.0497; in experiment [4] it was 0.0357; in experiment [5], 0.00575; in experiment [6] it was 0.0179. In addition, the log fold change Tl+ flux in experiment [7] was -0.0476; in experiment [8] it was 0.00558; in experiment [9], 0.00377; in experiment [10] it was 0.049.
Regarding `NS(=O)(=O)c1cccc(NC(=O)c2cccnc2Oc2ccccc2)c1`, the log fold change Tl+ flux in experiment [1] was -0.000714; in experiment [2], 0.008; in [3], 0.0103; in experiment [4], -0.015; in experiment [5], -0.0607; in [6] it was -0.0268. In addition, the log fold change Tl+ flux in experiment [7] is -0.0191; in [8], 0.01; in experiment [9], 0.00433; in experiment [10], -0.0182.
In the case of `Cc1ccc(S(N)(=O)=O)c(I)c1`, the log fold change Tl+ flux was 0.00642 in [1]; 0.0178 in [2]; 0.0148 in experiment [3]; -0.000543 in experiment [4]; -0.0495 in experiment [5]; 0.0442 in [6]. Besides, the log fold change Tl+ flux in [7] was 0.0166; in experiment [8], -0.00341; in experiment [9], 0.00339; in experiment [10], -0.0513.
On to `CC(=O)C1=C(C)Nc2ccccc2S1`, for which the log fold change Tl+ flux is 0.0144 in [1]; -0.00709 in experiment [2]; -0.0326 in experiment [3]; -0.00774 in experiment [4]; -0.000563 in [5]; 0.0464 in experiment [6]. Further, the log fold change Tl+ flux in experiment [7] is -0.0243; in experiment [8] it was -0.0168; in [9], -0.00794; in experiment [10], 0.0465.
As to `Cn1c(C(=O)O)ccc1S(=O)(=O)N(Cc1ccccc1)Cc1ccccc1`, the log fold change Tl+ flux in experiment [1] was 0.0347; in experiment [2], 0.205 (active); in [3] it was 0.0498; in [4], 0.139 (active); in [5] it was 0.000486; in experiment [6], 0.00591. Moreover, the log fold change Tl+ flux was 0.0906 in experiment [7], 0.0893 (active) in experiment [8], 0.11 (active) in experiment [9] and 0.0146 in experiment [10].
In the case of `CC(=O)c1cc2cc(Cl)cc(Cl)c2oc1=O`, the log fold change Tl+ flux in experiment [1] was 0.0337; in experiment [2], 0.0359; in experiment [3], -0.0227; in [4], -0.0296; in [5], -0.0196; in experiment [6], -0.0332. For the same compound, the log fold change Tl+ flux was 0.029 in [7], 0.0111 in experiment [8], -0.0163 in experiment [9] and -0.0243 in experiment [10].
For `C#CC1(NC(=O)c2ccc(-c3ccc(CC)cc3)cc2)CCCCC1`, the log fold change Tl+ flux in [1] is 0.0109; in [2], 0.0082; in [3] it was 0.0141; in experiment [4], 0.0366; in experiment [5], 0.047; in [6], 0.0116. Besides, the log fold change Tl+ flux is -0.0162 in [7], -0.00151 in [8], 0.0306 in [9] and -0.00603 in experiment [10].
As for `O=S(=O)(c1ccc(N2CCOCC2)nc1)N1CCN(c2c(Cl)cncc2Cl)CC1`, the log fold change Tl+ flux was 0.0448 in [1]; -0.00781 in [2]; 0.0236 in [3]; -0.00865 in [4]; -0.039 in experiment [5]; 0.00433 in experiment [6]. The log fold change Tl+ flux in experiment [7] is 0.0279; in [8], 0.0194; in [9], -0.0287; in experiment [10], 0.00545.
For the compound `NC1(C(=O)O)CCSCC1`, the log fold change Tl+ flux in experiment [1] was -0.0475; in experiment [2], 0.00895; in experiment [3], -0.0146; in [4], 0.00194; in [5], -0.0223; in experiment [6] it was -0.0154. The log fold change Tl+ flux in [7] is -0.0495; in experiment [8], 0.0435; in experiment [9], -0.00913; in experiment [10] it was -0.00295.
As to `Cc1ccc(S(=O)(=O)NC(=O)NCc2csc3ccc(Cl)cc23)cc1`, the log fold change Tl+ flux was 0.252 (active) in experiment [1]; 0.65 (active) in [2]; 0.241 (active) in experiment [3]; 0.366 (active) in [4]; 0.14 (active) in [5]; 0.0453 in experiment [6]. Also, the log fold change Tl+ flux in experiment [7] is 0.48 (active); in experiment [8] it was 0.193 (active); in [9], 0.329 (active); in experiment [10], 0.116 (active).
For the compound `CSc1n[nH]c(N)c1S(=O)(=O)C(C)C`, the log fold change Tl+ flux in [1] is 0.0369; in experiment [2], 0.0175; in experiment [3], 0.0116; in experiment [4], -0.00921; in experiment [5], 0.0306; in experiment [6] it was -0.018. The log fold change Tl+ flux in experiment [7] was 0.0133; in experiment [8] it was -0.00282; in experiment [9] it was 0.0217; in [10], 0.0141.
